# Source: PubChem BioAssay (Tox21)
# The source made the active and inactive calls. Where a call stands in place of a potency, no number is given. Calls come from the whole dose curve; as a rule, active = well fitted curve in the direction sought with a large enough effect in the repeat runs; inconclusive = weak or mixed curves; inactive = flat fitted curve, though single readings scatter. Starred links: 1 amine or outer side, 2 acyl side, 3 side chain; linkers in the order of their positions; H or OH if unused. Positions of bridges follow the written chain, without caps; N, C: chain ends. Non-standard residues stand in square brackets, D forms with d. Residues, ends and D or L forms follow the SMILES beside them. *: point of attachment. X5 = NC1=N[C@@H]([C@H](N[*:1])C(=O)[*:2])C[C@H](O)N1; ΔAla(Z-3-ureido) = NC(=O)N/C=C(\N)C(=O)O; β3hOrn = NCCC[C@H](N)CC(=O)*; Orn = NCCC[C@H](N)C(=O)O; Dap = NC[C@H](N)C(=O)O; Mpa = O=C(O)CCS
# Assay: qHTS assay to test for compound auto fluorescence at 535 nm (green) in HepG2 cells (AID 720675)
# Conditions: green autofluorescence 485/535 nm, 1 h; series mostly up to 46 µM
row,Structure (SMILES),Potency
1,COCC1=C(C(=O)OC(C)OC(=O)OC(C)C)N2C(=O)[C@@H](NC(=O)/C(=N\OC)c3csc(N)n3)[C@H]2SC1 (some centres undefined),inactive
2,CO[C@@H]1[C@@H](O[C@@H]2O[C@H](C)[C@@H](O[C@H]3C[C@@](C)(O)[C@@H](OC(=O)CC(C)C)[C@H](C)O3)[C@H](N(C)C)[C@H]2O)[C@@H](CC=O)C[C@@H](C)[C@@H](O)/C=C/C=C/C[C@@H](C)OC(=O)C[C@H]1O,inactive
3,CC(=O)O[C@H]1C[C@@H]2CC[C@@H]3[C@H](CC[C@@]4(C)[C@H]3C[C@H](N3CC[N+](C)(C)CC3)[C@@H]4OC(C)=O)[C@@]2(C)C[C@@H]1N1CC[N+](C)(C)CC1,inactive
4,NCCC[C@H](N)CC(=O)N[C@H]1CNC(=O)[C@H]([C@H]2C[C@H](O)NC(N)=N2)NC(=O)/C(=C/NC(N)=O)NC(=O)[C@H](CO)NC(=O)[C@H](CO)NC1=O (β3hOrn-[Dap]SS[ΔAla(Z-3-ureido)][X5]; lactam 1-C),inactive
5,CCOc1ccc(C[C@H]2NC(=O)CCSSC[C@@H](C(=O)N3CCC[C@H]3C(=O)N[C@@H](CCCN)C(=O)NCC(N)=O)NC(=O)[C@H](CC(N)=O)NC(=O)[C@H]([C@@H](C)O)NC(=O)[C@H]([C@@H](C)CC)NC2=O)cc1 ([Mpa][dY](Et)ITNCP[Orn]G-NH2; disulfide 1-6),inactive
6,O=P(O)(O)C(O)(Cc1cnc2ccccn12)P(=O)(O)O,inactive
7,OCC(O)COc1ccc(Cl)cc1 (centres undefined),inactive
8,CCCCCCCCCCCCCCCC(=O)OC[C@@H](NC(=O)C(Cl)Cl)[C@H](O)c1ccc([N+](=O)[O-])cc1,inactive
9,NC(=O)Oc1ccc(Cc2ccccc2)cc1,inactive
10,CCCC(CCC)C(N)=O,inactive
11,CC1CC(OC(=O)C(O)c2ccccc2)CC(C)(C)C1 (centres undefined),inactive
12,OC(CN1CCCCC1)c1cc(-c2ccccc2)on1 (centres undefined),inactive
13,CCC(c1ccccc1)c1noc(CCN(CC)CC)n1 (centres undefined),inactive
14,O=S(O)CNc1ccc(S(=O)(=O)c2ccc(NCS(=O)O)cc2)cc1,inactive
15,C=CCN1CCCC1CNC(=O)c1cc(S(N)(=O)=O)cc(OC)c1OC (centres undefined),inactive
16,CCCCCCCCCCCCCCCCCC(=O)OCCO,inactive
17,CCCCCCCCCCCCCCCCCCCCCC(=O)Nc1ccn([C@@H]2O[C@H](CO)[C@@H](O)[C@@H]2O)c(=O)n1,inactive
18,CCCCOC(=O)C(=O)Nc1cccc(-c2nn[nH]n2)c1,inactive
19,CCOC(=O)[C@H](CCc1ccccc1)N[C@H]1CCCN2CCC[C@@H](C(=O)O)N2C1=O,inactive
20,CC(C)CN(C[C@@H](O)[C@H](Cc1ccccc1)NC(=O)O[C@@H]1CCOC1)S(=O)(=O)c1ccc(N)cc1,inactive

row,Structure (SMILES),Potency
1,O.O=C([O-])CC([S-])C(=O)[O-].[Au+].[Na+].[Na+] (centres undefined),inactive
2,O=P(O)(O)C(Sc1ccc(Cl)cc1)P(=O)(O)O,inactive
3,O=C(CCCN1CCC(C(=O)c2ccc(F)cc2)CC1)c1ccc(F)cc1,inactive
4,C[C@H]1C[C@H]2[C@@H]3CCC4=CC(=O)C=C[C@]4(C)[C@@]3(F)[C@@H](O)C[C@]2(C)[C@@]1(O)C(=O)CCl,inactive
5,CC#CCC(C)[C@H](O)/C=C/[C@@H]1[C@H]2C/C(=C/CCCC(=O)O)C[C@H]2C[C@H]1O (some centres undefined),inactive
6,NCCC[C@H](N)C(=O)O,inactive
7,CN1[C@@H]2CCC[C@H]1CC(NC(=O)c1nn(C)c3ccccc13)C2 (some centres undefined),inactive
8,CS(=O)(=O)NC(=O)CCC/C=C\C[C@H]1C(=O)C[C@@H](O)[C@@H]1/C=C/[C@H](O)COc1ccccc1,inactive
9,OC[C@@H](O)C(O)[C@H](O)CO,inactive
10,N[C@@H](C(=O)N[C@@H]1C(=O)N2C(C(=O)O)=C(CSc3cn[nH]n3)CS[C@H]12)c1ccc(O)cc1,inactive
11,CC1(C)S[C@@H]2[C@H](NC(=O)Cc3ccccc3)C(=O)N2[C@H]1C(=O)O,inactive
12,COC(=O)[C@H]1[C@H]2C[C@@H]3c4[nH]c5cc(OC)ccc5c4CCN3C[C@H]2C[C@@H](OC(=O)/C=C/c2cc(OC)c(OC)c(OC)c2)[C@@H]1OC,inactive
13,Cn1nnnc1SCC1=C(C(=O)O)N2C(=O)[C@@H](NC(=O)[C@H](OC=O)c3ccccc3)[C@H]2SC1,inactive
14,CC(C)(C)CC(=O)OCC(=O)[C@@]12OC(C)(C)O[C@@H]1C[C@H]1[C@@H]3CCC4=CC(=O)C=C[C@]4(C)[C@@]3(F)[C@@H](O)C[C@@]12C,inactive
15,COc1ccc2c(=O)c(C)c(-c3ccccc3)oc2c1CN(C)C,inactive
16,CCOC(=O)COc1ccc2c(C)c(CCN(CC)CC)c(=O)oc2c1,inactive
17,O=C(O)[C@H](CC(=O)N1C[C@H]2CCCC[C@H]2C1)Cc1ccccc1,inactive
18,C=C1/C(=C\C=C2/CCC[C@]3(C)[C@@H]([C@H](C)OCCC(C)(C)O)CC[C@@H]23)C[C@@H](O)C[C@@H]1O,inactive
19,N=C(N)c1ccc(OCCCOc2ccc(C(=N)N)cc2Br)c(Br)c1,inactive
